Source: PubChem BioAssay (EPA / NIEHS)
Records with an inconclusive call do not appear. Active and inactive are the calls of the source. Rule for the calls, unless noted: active = hit-call score of the fitted dose curve at least 0.9, where 1 is the maximum; inconclusive = response in the unintended direction; inactive = score below 0.9.

Legend:
[1] = ATG_TAL_CIS: Attagene CIS-FACTORIAL HepG2 Assay for human TAL Basal Promoter (AID 2282966; active = hit-call score of the fitted dose curve at least 0.9, where 1 is the maximum; inactive = score below 0.9;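 note: background control endpoint measuring basal TAL promoter reporter mRNA not a specific factor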); conditions: HepG2 Attagene cis-factorial TAL promoter reporter; actives raise or lower the signal
Method in brief: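 HepG2 cells were transiently transfected with promoter-driven multiplexed reporter units and dosed for 24 h. Reporter mRNA was measured by RT-PCR with capillary electrophoresis fluorescence; bidirectional fits used DMSO as baseline, serving as a background control.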

[2] = ATG_VDRE_CIS: Attagene CIS-FACTORIAL HepG2 Assay for human Vitamin D Receptor Element (VDRE) (AID 2282968; active = hit-call score of the fitted dose curve at least 0.9, where 1 is the maximum; inactive = score below 0.9); conditions: HepG2 VDRE cis-reporter transcription, actives raise or lower the signal
Method in brief: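 In transiently transfected HepG2 liver cells, gain or loss of reporter mRNA after 24 h exposure is scored relative to DMSO, using fluorescence detection by capillary electrophoresis of RT-PCR products.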

[3] = target: Estrogen receptor (Homo sapiens) (UniProt P03372); assay: ATG_ERa_TRANS: Attagene TRANS-FACTORIAL HepG2 Assay for human Estrogen Receptor alpha (ERa) (AID 2282970); conditions: HepG2 Attagene TRANS ERa GAL4 reporter, mRNA
Method in brief: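 HepG2 cells transiently transfected with multiplexed GAL4-UAS reporter units; ERa activity read via exogenous chimeric NR-Gal4 protein. After 24 hour compound exposure, reporter mRNA measured by RT-PCR with 6-FAM labelling and capillary electrophoresis; gain-of-signal fitted relative to DMSO.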

[4] = target: Steroid hormone receptor ERR1 (Homo sapiens) (UniProt P11474); assay: ATG_ERRa_TRANS: Attagene TRANS-FACTORIAL HepG2 Assay for human Estrogen-Related Receptor alpha (ERRa) (AID 2282971); conditions: HepG2 Attagene TRANS reporter, ERRa transactivation
Method in brief: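 HepG2 cells transiently transfected with multiplexed GAL4-UAS reporter units reading chimeric ERRa-Gal4 activity; 24 h compound exposure. Reporter mRNA measured by RT-PCR, 6-FAM labelling, HpaI digest and capillary electrophoresis; gain of signal fitted versus DMSO baseline.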

[5] = target: X-box-binding protein 1 (Homo sapiens) (UniProt P17861); assay: ATG_Xbp1_CIS: Attagene CIS-FACTORIAL HepG2 Assay for human X-box Binding Protein 1 (XBP1) (AID 2282972; active = hit-call score of the fitted dose curve at least 0.9, where 1 is the maximum; inactive = score below 0.9); conditions: HepG2 XBP1 cis-element reporter, Attagene multiplex; actives raise or lower the signal
Method in brief: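 HepG2 cells transiently transfected with multiple cis-element reporter units report endogenous TF activity; 24 h exposure, then reporter mRNA measured by RT-PCR, 6-FAM labelling, HpaI digestion and capillary electrophoresis. Bidirectional fitting versus DMSO.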

[6] = target: Androgen receptor (Homo sapiens) (UniProt P10275); assay: ATG_AR_TRANS: Attagene TRANS-FACTORIAL HepG2 Assay for human Androgen Receptor (AR) (AID 2282973); conditions: HepG2 Attagene TRANS-FACTORIAL AR reporter transcription
Method in brief: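 HepG2 cells transiently transfected with multiplexed GAL4-UAS reporter units and chimeric NR-Gal4 fusion; 24 h compound exposure. Reporter mRNA measured by RT-PCR, 6-FAM labelling, HpaI digestion and capillary electrophoresis; gain-of-signal fitted relative to DMSO baseline.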

[7] = ATG_M_19_TRANS: Attagene TRANS-FACTORIAL HepG2 Assay for M19 Transcription Factor (Internal Marker) (AID 2282974); conditions: HepG2 Attagene TRANS-FACTORIAL M19 internal marker reporter
Method in brief: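 Background-control readout: after 24 h chemical exposure of transfected HepG2 carrying GAL4-driven reporter units, RNA was reverse-transcribed, amplified, fluorescently labeled and sized by capillary electrophoresis; gain-of-signal fit against DMSO.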

[8] = target: Glucocorticoid receptor (Homo sapiens) (UniProt P04150); assay: ATG_GR_TRANS: Attagene TRANS-FACTORIAL HepG2 Assay for human Glucocorticoid Receptor (GR) (AID 2282978); conditions: HepG2 Attagene TRANS GR reporter, mRNA transcription;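 note: activators score as hits since higher reporter transcript over DMSO is fitted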
Method in brief: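 Readout is reporter transcript from a chimeric GR-Gal4 acting on GAL4-UAS in transfected human HepG2 liver cells after 24 h exposure, quantified by RT-PCR and capillary electrophoresis. Activation fitted upward against DMSO.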

[9] = target: Bile acid receptor (Homo sapiens) (UniProt Q96RI1); assay: ATG_FXR_TRANS: Attagene TRANS-FACTORIAL HepG2 Assay for Farnesoid X Receptor (FXR) (AID 2282979); conditions: HepG2 Attagene TRANS FXR-GAL4 reporter transcription;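 note: hits raise reporter mRNA above DMSO so AC50 marks FXR activation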
Method in brief: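 HepG2 cells transiently transfected with reporter constructs in which a chimeric FXR-GAL4 protein drives a GAL4-UAS reporter; 24 h compound exposure. Reporter mRNA measured by RT-PCR, FAM labelling, HpaI digestion and capillary electrophoresis; gain-of-signal versus DMSO.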

[10] = target: Oxysterols receptor LXR-alpha (Homo sapiens) (UniProt Q13133); assay: ATG_LXRa_TRANS: Attagene TRANS-FACTORIAL HepG2 Assay for human Liver X Receptor alpha (LXRa) (AID 2282980); conditions: HepG2 Attagene TRANS reporter, LXRa transactivation
Method in brief: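 HepG2 cells were transiently transfected with multiplexed reporter units driven by chimeric LXRa–GAL4 fusion proteins, then dosed for 24 h. Reporter mRNA was quantified by RT-PCR, fluorescent labelling and capillary electrophoresis; gain of signal fitted against DMSO baseline.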

[11] = target: Oxysterols receptor LXR-beta (Homo sapiens) (UniProt P55055); assay: ATG_LXRb_TRANS: Attagene TRANS-FACTORIAL HepG2 Assay for human Liver X Receptor beta (LXRb) (AID 2282981); conditions: HepG2 Attagene TRANS GAL4-LXRb reporter, mRNA
Method in brief: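 Cells: HepG2, transiently transfected with GAL4-UAS reporter units plus LXRb-Gal4 fusion. Treatment: 24 h. Detection: reporter mRNA by RT-PCR, 6-FAM labelling, HpaI digestion, capillary electrophoresis.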

[12] = target: Hepatocyte nuclear factor 4-alpha (Homo sapiens) (UniProt P41235); assay: ATG_HNF4a_TRANS: Attagene TRANS-FACTORIAL HepG2 Assay for human Hepatocyte Nuclear Factor 4 alpha (HNF4a) (AID 2282982); conditions: HepG2 HNF4a transactivation reporter, mRNA readout
Method in brief: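 Transfected HepG2 reporter cells are dosed for 24 h; reporter RNA is reverse-transcribed, amplified, fluorescently labelled and HpaI-digested before CE sizing. Positive-direction fit against DMSO.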

[13] = ATG_M_06_TRANS: Attagene TRANS-FACTORIAL HepG2 Assay for M06 Transcription Factor (Internal Marker) (AID 2282983); conditions: HepG2 Attagene TRANS M06 internal marker reporter;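 note: reporter transcript level by RT-PCR then capillary electrophoresis fluorescence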
Method in brief: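 HepG2 cells transiently transfected with multiplexed GAL4-UAS reporter transcription units; after 24 h compound exposure, reporter mRNA measured by RT-PCR, FAM-labelled primer extension, HpaI digestion and capillary electrophoresis. Gain-of-signal fitted versus DMSO baseline; background control readout.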

[14] = target: Transcriptional activator Myb (Homo sapiens) (UniProt P10242); assay: ATG_Myb_CIS: Attagene CIS-FACTORIAL HepG2 Assay for human Myeloblastosis (Myb) Proto-Oncogene Transcription Factor (AID 2282986; active = hit-call score of the fitted dose curve at least 0.9, where 1 is the maximum; inactive = score below 0.9); conditions: HepG2 Attagene CIS-FACTORIAL Myb reporter transcription; actives raise or lower the signal
Method in brief: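 Reporter mRNA is quantified by RT-PCR and capillary electrophoresis 24 h after dosing HepG2 cells transfected with cis-regulated reporter units, which track endogenous transcription factor activity. Gain and loss of signal are fitted versus DMSO baseline.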

[15] = target: Nuclear receptor subfamily 1 group I member 3 (Homo sapiens) (UniProt Q14994); assay: ATG_CAR_TRANS: Attagene TRANS-FACTORIAL HepG2 Assay for human Constitutive Androstane Receptor (CAR) (AID 2282969); conditions: HepG2 Attagene TRANS-FACTORIAL CAR reporter;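 note: activators raise reporter mRNA above DMSO so AC50 marks induction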
Method in brief: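 Readout is reporter mRNA induction, quantified by fluorescent primer extension and capillary electrophoresis after RT-PCR. Cells were HepG2 transiently carrying chimeric NR-Gal4 constructs with GAL4-UAS reporters, treated for 24 h; activity scored upward from DMSO.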

[16] = ATG_GAL4_TRANS: Attagene TRANS-FACTORIAL HepG2 Assay for GAL4 (Internal Marker) (AID 2282976); conditions: HepG2 Attagene TRANS GAL4 internal marker reporter
Method in brief: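 HepG2 cells transiently transfected with multiplexed GAL4-UAS reporter constructs were dosed for 24 h. Reporter mRNA was measured by RT-PCR, 6-FAM primer extension, HpaI digestion and capillary electrophoresis, and gain of signal was fitted relative to DMSO.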

[17] = ATG_M_32_TRANS: Attagene TRANS-FACTORIAL HepG2 Assay for M32 Transcription Factor (Internal Marker) (AID 2282984); conditions: HepG2 Attagene TRANS M32 internal marker reporter
Method in brief: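 Using transiently transfected HepG2 cells exposed to test chemicals for 24 h, reporter transcripts are converted to labelled cDNA fragments and quantified by capillary electrophoresis. DMSO defines the activity baseline.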

[18] = target: Estrogen-related receptor gamma (Homo sapiens) (UniProt P62508); assay: ATG_ERRg_TRANS: Attagene TRANS-FACTORIAL HepG2 Assay for human Estrogen-Related Receptor gamma (ERRg) (AID 2282977); conditions: HepG2 Attagene TRANS reporter, ERRg transactivation;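 note: hits increase reporter signal over DMSO so potencies reflect activators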
Method in brief: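 HepG2 cells transiently transfected with multiplexed GAL4-UAS reporter units and chimeric NR-Gal4 constructs were exposed to test chemicals for 24 h. Reporter mRNA was measured by RT-PCR, 6-FAM primer extension, HpaI digestion and capillary electrophoresis; gain-of-signal versus DMSO.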

[19] = target: Nuclear receptor subfamily 4 group A member 2 (Homo sapiens) (UniProt P43354); assay: ATG_NURR1_TRANS: Attagene TRANS-FACTORIAL HepG2 Assay for human Nuclear Receptor Related Protein 1 (NURR1) (AID 2282985); conditions: HepG2 Attagene TRANS reporter, mRNA readout
Method in brief: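 Cells: HepG2, transiently transfected. Exposure: 24 h. Detection: fluorescence of labelled RT-PCR products separated by capillary electrophoresis; upward fit versus DMSO.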

Measured: AC50

Chain of X-box-binding protein 1 (Homo sapiens) (P17861 whole entry, looked up): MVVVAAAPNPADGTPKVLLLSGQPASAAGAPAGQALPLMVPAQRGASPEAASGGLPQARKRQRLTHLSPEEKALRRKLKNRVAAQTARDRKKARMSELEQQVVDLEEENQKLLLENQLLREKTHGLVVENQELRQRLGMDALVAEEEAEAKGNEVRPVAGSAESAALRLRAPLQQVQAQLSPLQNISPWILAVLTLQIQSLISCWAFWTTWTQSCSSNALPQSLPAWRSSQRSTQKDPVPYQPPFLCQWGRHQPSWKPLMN
Chain of Oxysterols receptor LXR-alpha (Homo sapiens) (Q13133 whole entry, looked up, the tested form may be a part): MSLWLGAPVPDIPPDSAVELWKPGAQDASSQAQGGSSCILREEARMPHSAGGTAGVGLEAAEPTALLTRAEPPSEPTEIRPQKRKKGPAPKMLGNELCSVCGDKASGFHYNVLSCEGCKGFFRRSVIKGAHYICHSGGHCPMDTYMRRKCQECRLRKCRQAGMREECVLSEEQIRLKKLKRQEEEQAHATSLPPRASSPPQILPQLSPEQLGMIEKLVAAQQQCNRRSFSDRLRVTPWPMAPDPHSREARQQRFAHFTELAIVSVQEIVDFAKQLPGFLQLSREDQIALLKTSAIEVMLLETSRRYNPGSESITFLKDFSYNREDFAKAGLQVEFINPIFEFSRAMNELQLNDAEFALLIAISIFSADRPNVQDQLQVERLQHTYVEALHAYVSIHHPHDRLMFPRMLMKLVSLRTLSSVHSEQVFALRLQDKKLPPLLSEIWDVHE
Chain of Oxysterols receptor LXR-beta (Homo sapiens) (P55055 whole entry, looked up, the tested form may be a part): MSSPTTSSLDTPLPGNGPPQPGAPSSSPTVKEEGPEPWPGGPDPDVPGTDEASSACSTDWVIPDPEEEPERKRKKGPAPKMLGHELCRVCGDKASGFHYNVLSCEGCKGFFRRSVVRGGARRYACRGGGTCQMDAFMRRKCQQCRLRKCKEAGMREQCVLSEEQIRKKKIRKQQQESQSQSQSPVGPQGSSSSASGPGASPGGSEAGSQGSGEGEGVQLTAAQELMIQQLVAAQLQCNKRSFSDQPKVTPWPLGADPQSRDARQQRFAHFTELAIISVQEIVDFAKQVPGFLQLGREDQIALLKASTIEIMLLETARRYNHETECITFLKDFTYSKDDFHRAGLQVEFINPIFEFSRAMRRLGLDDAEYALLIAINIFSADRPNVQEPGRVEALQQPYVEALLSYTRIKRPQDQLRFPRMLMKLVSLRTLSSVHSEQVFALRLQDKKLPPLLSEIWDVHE
Chain of Estrogen receptor (Homo sapiens) (P03372 whole entry, looked up, the tested form may be a part): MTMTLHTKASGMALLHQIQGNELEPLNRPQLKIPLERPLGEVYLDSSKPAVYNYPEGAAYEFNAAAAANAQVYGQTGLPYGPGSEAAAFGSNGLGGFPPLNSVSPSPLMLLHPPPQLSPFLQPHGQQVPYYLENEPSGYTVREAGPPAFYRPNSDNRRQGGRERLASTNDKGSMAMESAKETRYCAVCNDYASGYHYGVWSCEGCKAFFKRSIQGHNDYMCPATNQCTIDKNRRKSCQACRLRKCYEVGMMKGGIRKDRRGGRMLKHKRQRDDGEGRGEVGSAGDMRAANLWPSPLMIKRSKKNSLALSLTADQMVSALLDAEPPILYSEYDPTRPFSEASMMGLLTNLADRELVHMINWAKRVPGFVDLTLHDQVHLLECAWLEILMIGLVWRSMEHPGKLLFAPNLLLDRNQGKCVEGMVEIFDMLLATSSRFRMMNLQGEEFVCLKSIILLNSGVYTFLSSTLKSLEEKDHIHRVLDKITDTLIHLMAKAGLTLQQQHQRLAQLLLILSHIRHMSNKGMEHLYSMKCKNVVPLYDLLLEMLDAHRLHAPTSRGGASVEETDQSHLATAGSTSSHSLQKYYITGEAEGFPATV
Chain of Transcriptional activator Myb (Homo sapiens) (P10242 whole entry, looked up): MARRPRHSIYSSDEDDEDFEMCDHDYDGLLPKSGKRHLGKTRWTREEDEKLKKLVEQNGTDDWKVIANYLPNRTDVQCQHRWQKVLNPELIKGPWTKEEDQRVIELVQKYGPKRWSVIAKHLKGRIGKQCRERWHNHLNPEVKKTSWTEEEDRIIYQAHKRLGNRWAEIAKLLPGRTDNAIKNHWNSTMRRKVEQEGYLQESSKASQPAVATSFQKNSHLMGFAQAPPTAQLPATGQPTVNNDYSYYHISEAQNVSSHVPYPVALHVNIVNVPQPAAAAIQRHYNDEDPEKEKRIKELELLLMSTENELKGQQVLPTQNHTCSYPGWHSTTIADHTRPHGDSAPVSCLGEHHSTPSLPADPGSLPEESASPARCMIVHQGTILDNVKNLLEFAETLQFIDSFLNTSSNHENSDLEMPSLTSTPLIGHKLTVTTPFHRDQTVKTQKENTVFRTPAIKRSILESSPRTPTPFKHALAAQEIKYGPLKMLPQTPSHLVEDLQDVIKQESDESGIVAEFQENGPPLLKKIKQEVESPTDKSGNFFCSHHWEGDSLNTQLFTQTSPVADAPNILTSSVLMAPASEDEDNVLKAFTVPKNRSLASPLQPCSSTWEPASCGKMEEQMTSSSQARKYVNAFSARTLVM
Chain of Bile acid receptor (Homo sapiens) (Q96RI1 whole entry, looked up, the tested form may be a part): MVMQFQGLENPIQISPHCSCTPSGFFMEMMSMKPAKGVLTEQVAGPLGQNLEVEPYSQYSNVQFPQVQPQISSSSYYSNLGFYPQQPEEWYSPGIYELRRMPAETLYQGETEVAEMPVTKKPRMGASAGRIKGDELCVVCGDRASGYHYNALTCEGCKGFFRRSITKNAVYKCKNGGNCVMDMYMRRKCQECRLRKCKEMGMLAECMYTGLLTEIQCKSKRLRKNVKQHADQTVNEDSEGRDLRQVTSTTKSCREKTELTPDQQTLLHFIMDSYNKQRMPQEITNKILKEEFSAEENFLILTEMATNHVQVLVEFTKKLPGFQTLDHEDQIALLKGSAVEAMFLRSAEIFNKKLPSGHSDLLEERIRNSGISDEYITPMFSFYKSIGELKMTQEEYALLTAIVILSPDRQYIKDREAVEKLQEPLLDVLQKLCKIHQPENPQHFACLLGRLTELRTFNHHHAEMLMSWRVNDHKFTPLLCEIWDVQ
Chain of Steroid hormone receptor ERR1 (Homo sapiens) (P11474 whole entry, looked up, the tested form may be a part): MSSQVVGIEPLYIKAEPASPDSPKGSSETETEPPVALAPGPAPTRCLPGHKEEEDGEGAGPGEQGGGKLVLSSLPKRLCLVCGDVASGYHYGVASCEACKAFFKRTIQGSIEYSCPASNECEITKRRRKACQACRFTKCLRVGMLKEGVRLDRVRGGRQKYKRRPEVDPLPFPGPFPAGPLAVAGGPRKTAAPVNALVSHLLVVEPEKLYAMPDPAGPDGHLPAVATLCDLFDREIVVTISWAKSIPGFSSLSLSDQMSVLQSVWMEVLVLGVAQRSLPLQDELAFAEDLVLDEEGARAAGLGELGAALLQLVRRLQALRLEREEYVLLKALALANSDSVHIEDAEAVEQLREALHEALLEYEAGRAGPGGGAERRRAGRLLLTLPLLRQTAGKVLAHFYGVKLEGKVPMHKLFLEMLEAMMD
Chain of Nuclear receptor subfamily 1 group I member 3 (Homo sapiens) (Q14994 whole entry, looked up, the tested form may be a part): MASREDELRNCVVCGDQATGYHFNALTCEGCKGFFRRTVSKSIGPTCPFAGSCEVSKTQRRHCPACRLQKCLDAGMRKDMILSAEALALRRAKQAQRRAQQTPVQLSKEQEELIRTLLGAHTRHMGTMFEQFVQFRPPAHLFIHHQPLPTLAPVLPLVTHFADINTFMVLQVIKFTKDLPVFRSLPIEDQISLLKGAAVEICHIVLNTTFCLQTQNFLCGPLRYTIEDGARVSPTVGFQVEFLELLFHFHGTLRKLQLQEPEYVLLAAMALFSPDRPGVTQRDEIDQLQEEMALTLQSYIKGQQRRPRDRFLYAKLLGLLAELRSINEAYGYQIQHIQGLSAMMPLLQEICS
Chain of Hepatocyte nuclear factor 4-alpha (Homo sapiens) (P41235 whole entry, looked up): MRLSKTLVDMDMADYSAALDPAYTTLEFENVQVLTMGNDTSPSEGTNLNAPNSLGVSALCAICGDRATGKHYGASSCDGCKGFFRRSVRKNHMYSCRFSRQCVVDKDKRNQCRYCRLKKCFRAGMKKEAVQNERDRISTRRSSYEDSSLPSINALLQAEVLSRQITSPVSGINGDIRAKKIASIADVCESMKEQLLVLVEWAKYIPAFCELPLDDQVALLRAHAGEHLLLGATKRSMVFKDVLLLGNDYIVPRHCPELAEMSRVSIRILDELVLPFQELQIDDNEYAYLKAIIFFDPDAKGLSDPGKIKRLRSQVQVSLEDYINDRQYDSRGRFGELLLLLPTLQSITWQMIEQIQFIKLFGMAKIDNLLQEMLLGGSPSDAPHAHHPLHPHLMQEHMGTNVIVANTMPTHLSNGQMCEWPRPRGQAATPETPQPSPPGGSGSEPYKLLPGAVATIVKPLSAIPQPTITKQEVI
Chain of Glucocorticoid receptor (Homo sapiens) (P04150 whole entry, looked up, the tested form may be a part): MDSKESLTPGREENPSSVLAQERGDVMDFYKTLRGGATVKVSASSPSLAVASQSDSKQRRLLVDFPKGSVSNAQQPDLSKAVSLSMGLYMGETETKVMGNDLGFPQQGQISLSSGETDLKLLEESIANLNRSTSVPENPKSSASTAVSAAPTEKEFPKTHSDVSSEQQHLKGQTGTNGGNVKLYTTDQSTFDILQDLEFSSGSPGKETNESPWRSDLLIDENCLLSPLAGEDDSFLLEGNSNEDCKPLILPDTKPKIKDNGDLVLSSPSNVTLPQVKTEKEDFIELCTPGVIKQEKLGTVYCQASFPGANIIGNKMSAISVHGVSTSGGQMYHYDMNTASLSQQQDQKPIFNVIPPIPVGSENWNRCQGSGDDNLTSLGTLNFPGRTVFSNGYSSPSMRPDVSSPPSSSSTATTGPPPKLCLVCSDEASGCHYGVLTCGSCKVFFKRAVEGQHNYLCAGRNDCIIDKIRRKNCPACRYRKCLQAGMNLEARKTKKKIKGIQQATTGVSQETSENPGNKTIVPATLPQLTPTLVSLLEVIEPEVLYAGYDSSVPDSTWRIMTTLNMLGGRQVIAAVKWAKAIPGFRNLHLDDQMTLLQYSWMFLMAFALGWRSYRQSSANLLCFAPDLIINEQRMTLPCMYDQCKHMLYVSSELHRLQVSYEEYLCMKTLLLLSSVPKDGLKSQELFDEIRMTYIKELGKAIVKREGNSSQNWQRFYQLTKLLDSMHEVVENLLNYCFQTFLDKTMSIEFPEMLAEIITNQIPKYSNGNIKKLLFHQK

OCC(F)(F)OC(F)(F)C(F)(F)OC(F)(F)C(F)(F)OC(F)(F)CO
inactive: [1] | [4] | [5] | [6] | [7] | [8] | [9] | [10] | [11] | [12] | [13] | [14]
active: [2] 18.6 µM | [3] 0.281 µM

FC(F)(F)c1ccc(Cl)cc1
inactive: [1] | [2] | [15] | [5] | [16] | [8] | [10] | [11] | [12] | [13] | [17] | [14]

CCC(C)(C)c1ccc(O)cc1
inactive: [1] | [2] | [4] | [5] | [16] | [18] | [9] | [13] | [19]
active: [3] 2.25 µM | [14] 46.1 µM

CCCCc1ccccc1
inactive: [1] | [2] | [3] | [5] | [7] | [9] | [10] | [19] | [14]

CC(=O)CCc1ccc2c(c1)OCO2
inactive: [1] | [15] | [3] | [5] | [16] | [18] | [9] | [11] | [13] | [17] | [14]
